# NOMO-1 viab: STK33 inhibitor candidate reducing NOMO-1 cell viability. NOMO-1 AML viability, CellTiter-Glo luminescence, 72 h. actives 7.5% (n = 37,000). inhibition, % (test concentration not listed); in the data active means inhibition above about 80%; inconclusive means no clear call, values can overlap the other calls
# PD-1 reversal: reversal of PD-1 mediated T-cell inhibition. primary human CD4 T cells, PD-L1 beads, CellTiter-Glo 96 h. activation, % (concentration not given with the values). 29,000 tested, under 10 active. AID 2316; call rule not given here;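 further: 0% = median vehicle wells and 100% = positive control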
# U2OS ROS induce: inducers of reactive oxygen species in cancer cells; actives 2% (n = 46,000); ROS induction (% of piperlongumine), % at 10 µM; U2OS ROS induction, H2DCF-DA fluorescence; in the data active means ROS induction above about 79%, passing the limit was not always enough; inconclusive means no clear call, values can overlap the other calls;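 further: 0% = DMSO vehicle median and 100% = reference compound median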
# The depositor's hits bear a star; ? = inconclusive; · = no result shown. This excerpt belongs to a sample that is enriched for hits.
SMILES,NOMO-1 viab,PD-1 reversal,U2OS ROS induce
C[C@@H]1CN([C@H](C)CO)C(=O)Cc2cc(NS(=O)(=O)c3ccccc3)ccc2O[C@H]1CN(C)Cc1ccc(-c2ccccc2)cc1,?,-1.2,66.9
C[C@@H]1CCCCO[C@@H](CN(C)Cc2ccccc2)[C@@H](C)CN([C@H](C)CO)C(=O)c2cc(NS(=O)(=O)c3ccccc3)ccc2O1,39.2,-3.3,13.4
C[C@@H]1CN([C@@H](C)CO)C(=O)c2cc(NC(=O)Cc3cn(C)c4ccccc34)ccc2O[C@@H]1CN(C)Cc1ccc(Oc2ccccc2)cc1,113.8*,·,59.3
O=C(NCCO)c1cc[n+](CC(=O)c2cccs2)cc1,-7.3,0.5,4.7
O=c1c2c3c(sc2[nH]c(=S)n1Cc1ccccc1)CCC3,34.0,-0.1,29.0
CNS(=O)(=O)c1ccc2c(c1)C(=NO)c1cc(S(=O)(=O)NC)ccc1-2,·,·,-1.9
CC1(C)CC[C@@]2(C(=O)O)C(C1)C1=CCC3[C@@]4(C)CC[C@H](O[C@@H]5O[C@H](C(=O)O)[C@@H](O[C@@H]6OC[C@@H](O)[C@H](O)[C@H]6O)[C@H](O)[C@H]5O)C(C)(C)C4CC[C@@]3(C)[C@]1(C)C[C@H]2O (some centres undefined),·,·,-3.2
CC(=O)O[C@H]1C(=O)[C@@]2(C)C([C@H](OC(=O)c3ccccc3)[C@]3(O)C[C@H](OC(=O)[C@H](O)[C@@H](NC(=O)c4ccccc4)c4ccccc4)C(C)=C1C3(C)C)[C@]1(OC(C)=O)CO[C@@H]1C[C@@H]2O (some centres undefined),97.6*,-1.9,-4.4
CCc1cccc(NC(=O)c2sc(-n3cccc3)nc2C)c1,·,·,5.4
Cc1noc(C)c1NC(=O)Nc1cccc2c1O[C@@H](CN(C)S(C)(=O)=O)[C@@H](C)CN([C@@H](C)CO)C2=O,102.4*,-3.3,57.6
COC(=O)COc1cc(Cl)c(C2NC(=S)NC(c3ccccc3)=C2C(C)=O)cc1OC (centres undefined),117.2*,·,·
O=C(O)COc1ccc2occ(C(=O)c3ccccc3)c2c1,-8.4,1.6,24.4
O=C(Cn1c(=O)c2ccccc2n2nncc12)Nc1ccc(Br)cc1,·,·,-9.4
C[C@H](CO)N1C[C@H](C)[C@H](CN(C)Cc2ccc(Cl)c(Cl)c2)Oc2c(NC(=O)CCCCCC(=O)Nc3ccccc3N)cccc2C1=O,113.9*,-0.7,121.4*
O=C(/C=C/c1ccco1)N(Cc1ccccc1)c1ccccn1,·,·,1.6
C[C@@H]1CCCCO[C@@H](CN(C)Cc2ccc(C(F)(F)F)cc2)[C@@H](C)CN([C@H](C)CO)C(=O)c2cc(NS(=O)(=O)c3ccc(Cl)cc3)ccc2O1,111.0*,-7.6,30.7
C[C@@H]1CN([C@@H](C)CO)C(=O)Cc2cc(NC(=O)Nc3ccc(C(F)(F)F)cc3)ccc2O[C@@H]1CN(C)C,48.2,·,3.1
CCN(CC)N1CCN(S(=O)(=O)c2ccc(S(=O)(=O)c3ncccn3)cc2)CC1,·,·,-4.2
Cc1ccc(S(=O)(=O)/C=C/C#N)cc1,141.8*,-59.9,142.7*
COC(=O)C(Cc1c[nH]c2ccccc12)NS(=O)(=O)c1ccc(Cl)cc1 (centres undefined),·,·,1.8
Cc1noc(C)c1S(=O)(=O)N(C)C[C@H]1Oc2ccc(NC(=O)Nc3ccc(C(F)(F)F)cc3)cc2CC(=O)N([C@@H](C)CO)C[C@H]1C,91.7*,-1.0,13.1
COC(=O)CN1C=C(C(=O)OC)C(c2ccc(Cl)cc2)C(C(=O)OC)=C1,·,·,-7.4
Cc1ccccc1NC(=O)c1ccc2nc(N3CCC(C)CC3)sc2c1,·,·,13.1
O=C(Oc1c(CN2CCOCC2)cc(Cl)c2cccnc12)c1ccc(F)cc1,108.8*,·,·
CS(=O)(=O)N(Cc1ccccc1)c1ccccc1C(=O)Nc1cccc(Br)c1,·,·,41.0
SMILES,NOMO-1 viab,PD-1 reversal,U2OS ROS induce
CCCCN1C(=O)/C(=C2\SC(=Nc3ccc(Cl)cc3)N(C)C2=O)c2ccccc21,29.7,0.8,42.5
Clc1ccc(C=Nc2ccc3c(c2)OCCOCCOCCO3)c(Cl)c1,·,·,-21.9
O=C(Nc1cccc(Cl)c1)c1ccc2c(Cl)c3c(nc2c1)CCCC3,·,·,-4.0
C/C=C(/C)C(=O)O[C@@H](C)[C@@](C)(O)C(=O)O[C@H](C)[C@@H](OC(=O)/C(C)=C\C)c1cc(OC)c2c(c1)OCO2,118.9*,-1.2,5.9
CCN1C(=O)/C(=C2\SC(=S)N(c3ccc(OC)cc3)C2=O)c2ccccc21,65.8,0.9,7.5
C=C1CC[C@H]2C(=C)CC[C@@]3(O)C(=C)C(=O)O[C@@H]3[C@@H]12,109.9*,-15.9,25.0
CC(C)(C)c1ccc(OCC(=O)NC(c2ccccc2)c2ccccc2)cc1,·,·,14.6
Cc1ccc(CNC(=O)CSc2nc(NC3CCCCC3)c3ccccc3n2)cc1,·,·,12.1
NC(=O)CCN1C(=O)c2ccccc2C1=O,·,·,3.7
C[C@@H]1CCCCO[C@H](CN(C)Cc2ccc(C(=O)Nc3ccccc3N)cc2)[C@@H](C)CN([C@H](C)CO)C(=O)c2cc(NS(=O)(=O)c3cccs3)ccc2O1,127.2*,-2.2,8.1
C[C@H](CO)N1C[C@H](C)[C@H](CN(C)C(=O)Nc2ccc(C(F)(F)F)cc2)Oc2ccc(NC(=O)Cc3cn(C)c4ccccc34)cc2CC1=O,34.8,0.7,8.0
Cc1nn(-c2ccccc2)nc1C(=O)Oc1c(Cl)cccc1Cl,·,·,13.6
Cc1nn2c3ccccc3n(C)c2c1C(=S)Nc1ccccc1,·,·,31.3
C[C@H](CO)N1C[C@H](C)[C@@H](CN(C)Cc2ccc3c(c2)OCO3)Oc2c(NC(=O)Nc3ccc(F)cc3)cccc2C1=O,72.3,-4.0,19.2
O=C(N/N=C/c1cc(Cl)cc(Cl)c1O)c1ccccn1,·,·,7.5
CC1CCCC(C)N1CCCNC(=O)C1CCN(c2ncnc3c2sc2cccc(F)c23)CC1 (centres undefined),·,·,41.7
CCc1ccc2nc(N3CCC(C(=O)NC4CCCCC4)CC3)sc2c1,·,·,18.3
O=C(Oc1ccccc1OC(=O)c1ccccc1)c1ccccc1,114.5*,-2.7,29.0
C[C@@H]1CN([C@H](C)CO)C(=O)c2cccc(NC(=O)Nc3ccc(C(F)(F)F)cc3)c2O[C@H]1CN(C)Cc1ccc2c(c1)OCO2,104.2*,-7.8,21.2
COc1ccc(NC(=O)Nc2ccc3c(c2)CC(=O)N([C@@H](C)CO)C[C@H](C)[C@H](CN(C)C(=O)Nc2ccc(C(F)(F)F)cc2)O3)cc1,19.8,·,9.3
O=C(Nc1cccc(-c2nnco2)c1)c1ccc(C(F)(F)F)cc1,·,·,-3.2
COc1cccc(NC(=O)CCn2nc(-c3ccccc3OC)c3c(C)cc(C)nc32)c1,·,·,6.5
COC(=O)c1ccc(C)c(NC(=O)CN(c2ccc(Cl)c(Cl)c2)S(C)(=O)=O)c1,107.6*,-1.8,1.6
N#CC(C#N)=C(Nc1ccc(Br)cc1)SCc1ccc(F)cc1,111.8*,-9.9,8.5
COC(=O)C(O)(c1ccc(NC(=S)NC(=O)c2ccc(Cl)cc2Cl)c(OC)c1)C(F)(F)F (centres undefined),123.5*,-5.9,-14.1
C=CCn1c(SCC(=O)c2ccccc2)nnc1-c1sc2nc(C)cc(C)c2c1N,6.2,1.2,35.2
CNC[C@@H]1Oc2ccc(NC(=O)NC(C)C)cc2CC(=O)N([C@H](C)CO)C[C@@H]1C,6.4,-0.7,127.3*
